PubChem BioAssay (NCATS)
Records with an inconclusive call do not appear. Values without a mark were called inactive. Calls of active or inactive are those of the source. Calls come from the whole dose curve; as a rule, active = well fitted inhibition curve with a large enough effect; inconclusive = small, poorly fitted or top-dose-only effect; inactive = flat fitted curve, though single readings scatter.

system: not listed separately; test: qHTS profiling for inhibitors of Plasmodium falciparum proliferation (AID 504749); note: nearly all actives have a fitted effect of over 60% in size;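 for activity, negative = inhibition: 0% = DMSO vehicle and full inhibition = artemisinin control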; conditions: P. falciparum in erythrocytes, SYBR Green DNA, 72 h; at 28.7 µM (top of the series); parasite line B
How it was run: (§1)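 Fluorescence of SYBR Green-bound parasite DNA, read at 485/535 nm, served as the growth measure. Infected erythrocytes were cultured with compound 72 h; artemisinin (0.29 uM) and DMSO wells defined the normalization range.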
Potency is the fitted concentration of half-maximal effect.

| Compound | activity, negative = inhibition |
| --- | --- |
| O=C(O)c1ccccc1O | 11.3% |
| Cc1c(Cl)cccc1Nc1ccccc1C(=O)O | 8.76% |
| C[C@H]1O[C@@H](n2cc(F)c(=O)[nH]c2=O)[C@H](O)[C@@H]1O | 4.84% |
| CCCCOC(=O)c1ccc(O)cc1 | 8.94% |
| CCCCCCCCCCCCCCCC(=O)NCCO | 4.77% |
| CCCn1cnc2c1c(=O)n(CCCCC(C)=O)c(=O)n2C | -0.0808% |
| Cc1cc(C(C#N)c2ccc(Cl)cc2)c(Cl)cc1NC(=O)c1cc(I)cc(I)c1O (configuration not stated) | 7.42% |
| COC(=O)C1=C(C)NC(C)=C(C(=O)OC)C1c1ccccc1[N+](=O)[O-] | -24% |
| O=S(=O)(O)c1cc(I)c(O)c2ncccc12 | -2.06% |
| Nc1ncnc2c1ncn2[C@@H]1O[C@H](CO)[C@@H](O)[C@H]1O | 2.17% |
| Cc1ccc(C(C)C)cc2c(C)ccc1-2 | -20.9% |
| NC1CCN(c2cccc(Cl)n2)CC1 | 5.51% |
| O=C1O[C@H]([C@@H](O)CO)C(O)=C1O | 5.51% |
| Cn1c(=O)c2c(ncn2CC2OCCO2)n(C)c1=O | -9.38% |
| CC12CCC(CC1)C(C)(C)O2 | -14.4% |
| CC[C@@]1(c2ccccc2)NC(=O)N(C)C1=O | 13.3% |
| CC1=C(CC(=O)O)c2cc(F)ccc2/C1=C\c1ccc(S(C)=O)cc1 (configuration not stated) | -4.38% |
| CC1=C(/C=C/C(C)=C/C=C/C(C)=C/C(=O)O)C(C)(C)CCC1 | -26.7% |

same assay, conditions: P. falciparum in erythrocytes, SYBR Green DNA, 72 h; parasite line B

| Compound | Potency |
| --- | --- |
| CCCCN(CCCC)CC(O)c1cc(Cl)cc2c1-c1ccc(Cl)cc1/C2=C/c1ccc(Cl)cc1 (configuration not stated) | 0.0071 µM (active) |
| CCN(CC)CCNC(=O)c1c(C)[nH]c(/C=C2\C(=O)Nc3ccc(F)cc32)c1C | 8.91 µM (active) |
| COc1ccc2[nH]c(S(=O)Cc3ncc(C)c(OC)c3C)nc2n1 (configuration not stated) | 10 µM (active) |
| Cc1c(O)cccc1C(=O)N[C@@H](CSc1ccccc1)[C@H](O)CN1C[C@H]2CCCC[C@H]2C[C@H]1C(=O)NC(C)(C)C | 7.94 µM (active) |

system: 3D7; test: as above; conditions: P. falciparum in erythrocytes, SYBR Green DNA, 72 h; series mostly up to 28.7 µM; activity, negative = inhibition: at the top concentration
How it was run: as §1

| Compound | activity, negative = inhibition | Potency |
| --- | --- | --- |
| O=C(O)c1ccccc1O | -0.056% |  |
| Cc1c(Cl)cccc1Nc1ccccc1C(=O)O | -9.31% |  |
| C[C@H]1O[C@@H](n2cc(F)c(=O)[nH]c2=O)[C@H](O)[C@@H]1O | 10.7% |  |
| CCCCOC(=O)c1ccc(O)cc1 | -2.49% |  |
| CCCCN(CCCC)CC(O)c1cc(Cl)cc2c1-c1ccc(Cl)cc1/C2=C/c1ccc(Cl)cc1 (configuration not stated) |  | 0.0158 µM (active) |
| CCCCCCCCCCCCCCCC(=O)NCCO | 2.37% |  |
| CCCn1cnc2c1c(=O)n(CCCCC(C)=O)c(=O)n2C | -19.4% |  |
| Cc1cc(C(C#N)c2ccc(Cl)cc2)c(Cl)cc1NC(=O)c1cc(I)cc(I)c1O (configuration not stated) | -11.6% |  |
| CCN(CC)CCNC(=O)c1c(C)[nH]c(/C=C2\C(=O)Nc3ccc(F)cc32)c1C |  | 8.91 µM (active) |
| COC(=O)C1=C(C)NC(C)=C(C(=O)OC)C1c1ccccc1[N+](=O)[O-] | -16.4% |  |
| O=S(=O)(O)c1cc(I)c(O)c2ncccc12 | 3.18% |  |
| Nc1ncnc2c1ncn2[C@@H]1O[C@H](CO)[C@@H](O)[C@H]1O | 11.6% |  |
| Cc1ccc(C(C)C)cc2c(C)ccc1-2 | 0.244% |  |
| NC1CCN(c2cccc(Cl)n2)CC1 | -0.566% |  |
| O=C1O[C@H]([C@@H](O)CO)C(O)=C1O | -7.97% |  |
| Cn1c(=O)c2c(ncn2CC2OCCO2)n(C)c1=O | -0.0068% |  |
| C#CCN(C)Cc1ccccc1 | 2.46% [at 12.8 µM] |  |
| CC12CCC(CC1)C(C)(C)O2 | -1.38% |  |
| CC[C@@]1(c2ccccc2)NC(=O)N(C)C1=O | 0.283% |  |
| CC1=C(CC(=O)O)c2cc(F)ccc2/C1=C\c1ccc(S(C)=O)cc1 (configuration not stated) | -11.7% |  |
| COc1ccc2[nH]c(S(=O)Cc3ncc(C)c(OC)c3C)nc2n1 (configuration not stated) |  | 10 µM (active) |
| Cc1c(O)cccc1C(=O)N[C@@H](CSc1ccccc1)[C@H](O)CN1C[C@H]2CCCC[C@H]2C[C@H]1C(=O)NC(C)(C)C |  | 12.6 µM (active) |
| CC1=C(/C=C/C(C)=C/C=C/C(C)=C/C(=O)O)C(C)(C)CCC1 | -4.06% |  |

system: 7G8; test: as above; conditions: P. falciparum in erythrocytes, SYBR Green DNA, 72 h; series mostly up to 28.7 µM; activity, negative = inhibition: at the top concentration
How it was run: as §1

| Compound | activity, negative = inhibition | Potency |
| --- | --- | --- |
| O=C(O)c1ccccc1O | -12.5% |  |
| C[C@H]1O[C@@H](n2cc(F)c(=O)[nH]c2=O)[C@H](O)[C@@H]1O | -18.6% |  |
| CCCCN(CCCC)CC(O)c1cc(Cl)cc2c1-c1ccc(Cl)cc1/C2=C/c1ccc(Cl)cc1 (configuration not stated) |  | 0.0028 µM (active) |
| CCCn1cnc2c1c(=O)n(CCCCC(C)=O)c(=O)n2C |  | 11.2 µM (active) |
| CCN(CC)CCNC(=O)c1c(C)[nH]c(/C=C2\C(=O)Nc3ccc(F)cc32)c1C |  | 3.98 µM (active) |
| Nc1ncnc2c1ncn2[C@@H]1O[C@H](CO)[C@@H](O)[C@H]1O | 5.25% |  |
| O=C1O[C@H]([C@@H](O)CO)C(O)=C1O | 12.6% |  |
| Cn1c(=O)c2c(ncn2CC2OCCO2)n(C)c1=O | -3% |  |
| C#CCN(C)Cc1ccccc1 | 6.49% [at 12.8 µM] |  |
| CC12CCC(CC1)C(C)(C)O2 | -0.864% |  |
| COc1ccc2[nH]c(S(=O)Cc3ncc(C)c(OC)c3C)nc2n1 (configuration not stated) |  | 11.2 µM (active) |
| CC1=C(/C=C/C(C)=C/C=C/C(C)=C/C(=O)O)C(C)(C)CCC1 | -42.3% |  |
